High-throughput results from PubChem.
Mito fusion yeast: inhibitors of mitochondrial division or activators of mitochondrial fusion; Potency, µM (top dose mostly 46.1 µM), without a hit: at the highest dose growth rescue (activation), most hits filed as activators; 0.23% of 320,000 active; AID 485298; S. cerevisiae fusion-defective mutant growth rescue, CellTiterGlo 48 h; also: % of control where 0% means no effect; nearly all actives have a fitted effect of over 45% in size
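Yeast fusion mutant, YPEG (non-fermentable carbon), compound, 48 h at 37C non-permissive; CellTiterGlo added, 10 min RT, luminescence read. Rescued growth = division inhibition.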
aSyn rescue: alpha-synuclein toxicity inhibition in yeast; 0.14% of 370,000 active; AID 652106; Yeast expressing alpha-synuclein, growth rescue, BacTiter-Glo, 24 h; Potency, µM (series often up to 46.1 µM), inactives show top-dose growth rescue (activation), usual class: activators; also: % of control where 0% means no effect; nearly all actives have a fitted effect of over 65% in size
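Screening used galactose-induced yeast with toxic alpha-synuclein levels, exposed to compound for 24 hr at 30 deg C. Cell growth, read with BacTiter-Glo luminescence, gave the measured signal.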
TDP43 rescue: inhibitors of TDP-43 toxicity in yeast. TDP-43 expressing yeast growth rescue, BacTiter-Glo, 24 h. Potency, µM (highest dose often 46.1 µM), for inactives: at the top dose growth rescue (activation), most hits filed as activators. 1.8% of 410,000 active; also: % of control where 0% means no effect; nearly all actives have a fitted effect of over 50% in size
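Luminescence from BacTiter-Glo reports growth of TDP-43-expressing yeast after 24 hr at 30 deg C with compound. Cells were raffinose-pregrown to mid-log, then seeded in galactose medium at OD600=0.02.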
AT treatment: candidate therapy for ataxia-telangiectasia | F2112 A-T fibroblasts, KAP-1 phosphorylation AlphaLISA; neocarzinostatin DNA damage 30 min before lysis | Potency, µM (highest dose often 57.5 µM), for inactives: at the highest dose activation, actives largely listed as activators | 0.19% of 320,000 active | AID 485349; also: % of control where 0% means no effect; nearly all actives have a fitted effect of over 45% in size
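ATM-like activity read as KAP-1 phosphorylation via AlphaLISA donor/acceptor antibody pairs after lysis and 6 hr at 25C. Cells were ATM-null patient fibroblasts (F2112, hTERT), dosed 60 min, then exposed to the DSB inducer NCS for 30 min.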
Abeta rescue: compounds reversing amyloid beta toxicity in yeast. 0.063% of 410,000 active. AID 1347071. Potency, µM (highest dose often 46.1 µM), hits mostly activators. yeast expressing A-beta42, growth rescue, OD600, 48 h; response scale: 0% DMSO, 100% iron-clioquinol control; also: nearly all actives have a fitted effect of over 55% in size
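Yeast growth medium received pinned compounds, then yeast cells expressing toxic A-beta were added; plates incubated at 30 C for 48 hr. Growth read as absorbance at 600 nm, normalized to DMSO and equimolar FeCl3 plus clioquinol controls.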
FUS suppressor: FUS proteinopathy suppression in yeast | S. cerevisiae FUS-expressing, growth rescue, OD600, 24 h | Potency, µM (top dose mostly 76.6 µM), actives largely listed as activators | 0.24% of 390,000 active;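 also: plate controls were DMSO vehicle for no effect and reference control for full effect; nearly all actives have a fitted effect of over 55% in size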
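Toxicity suppression screen in FUS-yeast. Cells induced with 2% galactose, starting OD 0.005, treated 24hr at 30C with compounds at multiple final concentrations; growth by OD600.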
An asterisk follows results filed as active; i = inactive; ? = inconclusive; nt = no result given; [ ] = dose if it differs, or a comment. Compounds with a hit are over-represented: about 2.4% of the library has one in this group of screens. Calls follow the shape of the dose curve; as a rule, active = well fitted curve in the direction sought with a large enough effect; inconclusive = small, poorly fitted or top-dose-only effect, or another doubt; inactive = no such curve, though single readings can be large; an effect the other way counts as inactive or inconclusive. Potency is read from the fitted curve at half-maximal effect.

SMILES	Mito fusion yeast	aSyn rescue	TDP43 rescue	AT treatment	Abeta rescue	FUS suppressor
CC(Sc1nnnn1C)C(=O)Nc1ccc(Oc2ccccc2)cc1 (stereo not drawn)	20%	1%	16µM*	0%	i	i
COc1ccc(C2=CC(=O)OC3(CCCC3)O2)cc1	1%	0%	16µM*	nt	i	i
Clc1ccc([C@H]2OC[C@@]3(CNCc4ccccc4)CS[C@H](c4ccc(Cl)cc4)N23)cc1	nt	nt	nt	nt	nt	i
O=C(Nc1ccc(F)cc1F)C1CCN(c2nnc(-n3cccc3)s2)CC1	nt	nt	nt	nt	nt	i
CC1CCCN(c2c3c(nc4ccccc24)CCCC3)C1 (stereo not drawn)	-14%	4%	-14%	10%	i	i
Cc1cc(N2CCCCC2)n2ncc(-c3ccc(Cl)cc3)c2n1	-3%	-8%	14µM*	8%	i	11µM*
C=Cc1ccc(CN2C(=O)N(c3ccc(C)c(C)c3)S(=O)(=O)c3ccccc32)cc1	nt	nt	22%	nt	i	i
O=C(CSc1nnc(-c2cccnc2)n1Cc1ccco1)Nc1cc(Cl)ccc1F	nt	nt	nt	nt	nt	i
CC(C)c1ccc(Nc2n[nH]c(=S)s2)cc1	nt	-1%	14µM*	nt	i	i
COc1cccc(CN2C(=O)c3cccc(N)c3C2=O)c1	25%	3%	?	25µM*	i	nt
O=c1[nH][nH]c2c1[C@H](c1ccc(F)cc1)O[C@H](CCC(F)(F)F)C2	nt	?	20µM*	nt	i	i
Cc1oc(-c2ccc(Cl)cc2)nc1Cn1c(=O)cc(C)c2c(C)nn(-c3ccccc3)c21	nt	nt	24%	nt	i	i
COc1ccc(S(=O)(=O)Nc2ccc3c(c2)C(=O)N([C@H](C)CO)C[C@H](C)[C@@H](CN(C)S(=O)(=O)c2ccc(F)cc2)O3)cc1	nt	-2%	27%	0%	i	?
CCCCCCCCCC[n+]1cc(Br)cc(Br)c1	nt	10%	nt	nt	nt	nt
O=C(CSc1nnc(COc2ccccc2Cl)o1)NC(=O)NC1CCCC1	1%	18µM*	3%	2%	i	?
Cc1cccc(N2CC(C(=O)Nc3nnc(SCc4ccccn4)s3)CC2=O)c1 (stereo not drawn)	-1%	3%	-1%	8%	i	18µM*
C[C@H]1[C@@H](NCc2ccccc2)CC[C@@]23CCCN2C(=O)CCC[C@@H]13	nt	nt	nt	nt	nt	i
CC(C)(C)c1ccc(OCC(=O)Nc2c(C(=O)c3ccc(F)cc3)oc3ccccc23)cc1	nt	nt	?	nt	i	i
O=C(OC12CCCN(C1)/C(=C/c1ccncc1)C2)c1ccco1 (stereo not drawn)	nt	nt	nt	nt	nt	i
N/C(=N\OC(=O)c1ccc2ccccc2c1)c1cccc([N+](=O)[O-])c1	22%	-34%	22µM*	5%	i	i
CCCCOc1c(Cl)cc(C(=O)N(Cc2ccc(C)o2)C2CCS(=O)(=O)C2)cc1Cl (stereo not drawn)	nt	nt	?	nt	i	?
Cc1cc(C)c2c(c1)-c1cc(C)nn1C(c1ccc3c(c1)OCO3)N2 (stereo not drawn)	-4%	11%	18µM*	13%	i	i
CN(C)c1ccc(/C=C2\C=Cc3ccccc32)c(Cl)c1	nt	-3%	nt	nt	nt	nt
O=S(=O)(c1cc(Cl)ccc1Cl)N1CCCCC1	8%	10%	16µM*	9%	i	i
Cc1cc(C)cc(C(=O)OCCN2CCN(C3CN(Cc4cn(Cc5ccc([N+](=O)[O-])cc5)nn4)S(=O)(=O)C3)CC2)c1 (stereo not drawn)	nt	nt	nt	nt	nt	i
SMILES	Mito fusion yeast	aSyn rescue	TDP43 rescue	AT treatment	Abeta rescue	FUS suppressor
CCOC(=O)c1c(C)[nH]c(O)c1C=Nc1ccc(Cl)cc1	9%	-3%	10%	-1%	i	i
CCCCn1c(CCC(=O)O)ccc1-c1cccs1	5%	16%	18µM*	0%	i	i
Cc1ccc(/C=N/Nc2nc3ccccc3s2)o1	19%	0%	11µM*	-2%	?	i
O=C(Cc1ccc(F)cc1)Nc1nccs1	-1%	-10%	9%	10%	i	i
Cc1nc(Cl)sc1C(=O)Nc1cc(F)cc(F)c1	6%	3%	11µM*	1%	i	i
COc1ccc(C2C=C(C34CC5CC(CC(C5)C3)C4)NC(=S)N2)cc1 (stereo not drawn)	11µM*	10%	16%	4%	?	i
S=C(Nc1ccc(Cl)cc1)NC1CCCCC1	-4%	-3%	29%	2%	?	i
S=C1SCCCN1Cc1ccc(Cl)cc1	nt	2%	11µM*	nt	i	i
COc1cc(OC)cc(C(=O)Nc2cccc(NC(=O)c3ccccc3)c2)c1	-13%	5%	-1%	-7%	i	i
O=C(c1cc(C2CC2)nn1-c1ccccc1)N1CCN(Cc2ccc(Cl)cc2)CC1	20µM*	14%	12%	8%	i	i
O=c1cc(O)c2ccc(O)cc2o1	1%	?	14µM*	11%	i	i
CCOc1ccccc1NC(=O)COC(=O)c1cn(CC)c2nc(C)ccc2c1=O	nt	nt	35µM*	nt	i	i
O=C(Nc1cccc(C(F)(F)F)c1)C1Cc2c(-c3ccc(Cl)cc3)ccnc2O1 (stereo not drawn)	nt	?	20µM*	nt	i	i
O=C(Cc1ccccc1)Nc1c(C(=O)c2ccccc2)oc2ccccc12	nt	nt	15%	nt	i	i
C[C@H]([C@@H](N)C(=O)N[C@@H](C(=O)O)[C@@H]1O[C@H](n2ccc(=O)[nH]c2=O)[C@@H](O)[C@H]1O)[C@@H](O)c1ccc(O)cn1	-12%	0%	4.5µM*	-19%	?	i
CC(C)N(C(=O)CSc1nc2ccc(Cl)cc2[nH]1)c1ccccc1	nt	nt	35µM*	nt	i	i
Cc1cccc(N2CCN(CCCNc3ncnc4onc(-c5ccc(Cl)cc5)c34)CC2C)c1 (stereo not drawn)	nt	2%	?	nt	i	i
O=C(CC1S/C(=N\S(=O)(=O)c2ccccc2)N(c2ccccc2)C1=O)Nc1ccc(F)cc1 (stereo not drawn)	5%	8%	-3%	4%	i	18µM*
CCOc1cc(/C=N\O)cc(Cl)c1OCC	-26%	-3%	10µM*	-2%	i	i
CCOc1ccc(C2=Nn3c(CC)nnc3SC2)cc1	-8%	2%	18µM*	-3%	i	i
CN(Cc1ccccc1)S(=O)(=O)c1cccc(C(=O)OCc2ccc(Oc3ccccc3)cc2)c1	nt	nt	nt	nt	nt	i
CC(C)c1ccc(NC(=O)CSC2=Nc3ccccc3C3=NC(CC(=O)NCc4cccs4)C(=O)N23)cc1 (stereo not drawn)	nt	nt	?	nt	13µM*	i
